# Source: PubChem BioAssay (NCATS)
# Results filed as inconclusive are left out. Entries that show only a call come without a potency. Activity calls are given as the source filed them. The call rests on the fitted dose curve; in most records, active means well fitted curve in the direction sought with a large enough effect; inconclusive means small, poorly fitted or top-dose-only effect, or another doubt; inactive means no such curve, though single readings can be large; an effect the other way counts as inactive or inconclusive.
# Assays:
# [1] = target: Calcium and integrin-binding protein 1 (Homo sapiens) (UniProt Q99828); test: Primary qHTS for Identification of Calcium Integrin Binding Protein 1 (CIB1) Competitor (AID 1508620); further: potency means the concentration at half of the fitted maximal effect
# Chain of Calcium and integrin-binding protein 1 (Homo sapiens) (Q99828 whole entry, looked up): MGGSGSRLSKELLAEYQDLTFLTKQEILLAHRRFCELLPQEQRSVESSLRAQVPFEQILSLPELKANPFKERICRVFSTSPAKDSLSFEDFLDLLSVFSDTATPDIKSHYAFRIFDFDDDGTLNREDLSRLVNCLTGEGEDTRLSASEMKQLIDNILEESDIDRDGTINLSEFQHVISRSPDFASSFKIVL
# Summary of the method: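 Fluorescence polarization competition: CIB1-GST (1 uM final) preincubated with compound 15 min at room temperature, then FITC-labeled alphaIIb peptide (100 nM final) added for another 15 min. Polarization read at Ex 480/Em 540.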
# [2] = Primary qHTS for inhibitors of La Crosse Virus (LACV) - induced cell death in SH-SY5Y cells (AID 1508616);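 further: top concentration of the series differs between compounds; higher means more rescue of cells from virus-induced death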
# Summary of the method: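 Readout was luminescence from ATPLite 1step added after a 6-day LACV infection (0.01 MOI) of SH-SY5Y cells that had received pin-transferred compound 24 hr after seeding.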
# [3] = Primary qHTS for small molecule stabilizers of the endoplasmic reticulum resident proteome: Secreted ER Calcium Modulated Protein (SERCaMP) assay (AID 1508630)
# Summary of the method: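 GLuc-SERCaMP-expressing SH-SY5Y cells, pretreated 16 h with compound, are challenged with thapsigargin to empty ER calcium stores; after 4 h, coelenterazine is added directly to the medium and luminescence is imaged.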
# [4] = Counterscreen qHTS for small molecule stabilizers of the endoplasmic reticulum resident proteome: GLuc-NoTag assay (AID 1508627); further: potency means the concentration at half of the fitted maximal effect
# Summary of the method: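 SH-SY5Y cells stably expressing constitutively secreted GLuc (no SERCaMP tag) were pre-incubated 5 h, treated with compound for 19 h, then 100 nM thapsigargin for 4 h at 37C; medium GLuc read by coelenterazine luminescence.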
# [5] = target: Calcium and integrin-binding protein 1 (Homo sapiens) (UniProt Q99828); test: Confirmatory qHTS for Identification of Calcium Integrin Binding Protein 1 (CIB1) Competitor (AID 1508617); further: nearly all actives have a fitted effect of over 65% in size; further: potency means the concentration at half of the fitted maximal effect
# Summary of the method: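 Confirmatory qHTS measures displacement of a FITC-alphaIIb peptide (100 nM) from CIB1-GST (1 uM) by fluorescence polarization. Calcium-containing HEPES buffer, pH 7.4; two 15 min room-temperature incubations.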
# [6] = Confirmatory qHTS for small molecule stabilizers of the endoplasmic reticulum resident proteome: Secreted ER Calcium Modulated Protein (SERCaMP) assay (AID 1508628);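 further: SH-SY5Y cells given compound 16 h then thapsigargin 100 nM for 4 h; series mostly up to about 76 µM; nearly all actives have a fitted effect of over 40% in size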
# Summary of the method: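 We seeded SH-SY5Y-GLuc-SERCaMP cells, added compounds (three concentrations in the primary run, eleven up to 76.6 uM in confirmation), incubated 16 h, depleted ER calcium with thapsigargin, and read luciferase 4 h later.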
# [7] = Cell Viability qHTS for small molecule stabilizers of the endoplasmic reticulum resident proteome (AID 1508629); conditions: cell viability counter-screen, 100 nM thapsigargin for final 4 h;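 further: potency means the concentration at half of the fitted maximal effect; compound exposure about 46 h in total before the viability read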
# [8] = Validation qHTS assay for inhibitors of Activation Induced Cytidine Deaminase (AID): UDG Counterscreen signal (AID 1347427)
# Summary of the method: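 Counterscreen read of UDG activity (2 U/mL, 4/3x) in the FRET deamination format with AID (1 uM, 4/3x), DJC20/DJC23 substrates (250 nM, 4x), 4 h at room temperature. NaOH stop, fluorescence at 560 ex/665 em.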
# [9] = target: Single-stranded DNA cytosine deaminase (Homo sapiens) (UniProt Q9GZX7); test: Validation qHTS assay for inhibitors of Activation Induced Cytidine Deaminase (AID): AID signal (AID 1347429)
# Chain of Single-stranded DNA cytosine deaminase (Homo sapiens) (Q9GZX7 whole entry, looked up): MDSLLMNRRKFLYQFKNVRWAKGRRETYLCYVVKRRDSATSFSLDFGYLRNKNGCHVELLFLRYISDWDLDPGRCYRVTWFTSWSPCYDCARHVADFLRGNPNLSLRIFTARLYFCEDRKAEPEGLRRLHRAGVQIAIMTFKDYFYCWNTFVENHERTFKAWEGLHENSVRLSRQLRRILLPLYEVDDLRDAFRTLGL
# Summary of the method: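 In this coupled qHTS, AID deaminates a FRET-labelled ssDNA substrate in the presence of UDG over 4 hr at room temperature. Compounds span up to 114 uM final.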
# [10] = target: Calcium and integrin-binding protein 1 (Homo sapiens) (UniProt Q99828); test: Validation qHTS for Identification of Calcium Integrin Binding protein 1 (CIB1) Competitor (AID 1508618)
# Summary of the method: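 Displacement of FITC-alphaIIb peptide (100 nM) from CIB1-GST (1 uM) is monitored by polarization in quantitative HTS format; buffer carries 5 mM CaCl2 and 125 mM NaCl at pH 7.4, incubations are at room temperature.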
smiles,measurement,setting,value
CNC(=O)[C@H](CC1=CN=C2C=CCC=C12)NC(=O)[C@@H](CC(=O)NO)CC(C)C,Potency,[1],inactive
CCCCC(C)(C)[C@H](O)C=C[C@H]1[C@H](O)CC(=O)[C@H]1CC=CCCCC(=O)O,Potency,[1],inactive
O=C(Nc1cccc2c(=O)cc(-c3nn[nH]n3)oc12)c1ccc(OCCCCc2ccccc2)cc1,outcome,[2],inactive
same,Potency,[1],inactive
same,Potency,[3],inactive
O[C@@H](COc1cccc2ncccc12)CN1CCN(C2c3ccccc3[C@@H]3[C@H](c4ccccc42)C3(F)F)CC1 (stereo partly specified),outcome,[2],inactive
same,Potency,[1],inactive
same,Potency,[4],inactive
O=C1Nc2ccc(I)cc2C1=Cc1cc(Br)c(O)c(Br)c1,Potency,[1],inactive
N#Cc1c(N(CC(=O)O)CC(=O)O)sc(C(=O)O)c1CC(=O)O,Potency,[1],inactive
COc1ccnc(CS(=O)c2nc3ccc(OC(F)F)cc3[nH]2)c1OC (stereo unspecified),outcome,[2],inactive
same,Potency,[1],inactive
same,Potency,[3],inactive
C=C1c2cccc(O)c2C(O)=C2C(=O)[C@@]3(O)C(O)=C(C(N)=O)C(=O)[C@@H](N(C)C)[C@@H]3[C@@H](O)[C@H]12,Potency,[1],inactive
OC[C@H]1O[C@@H](OCCc2ccc(O)cc2)[C@H](O)[C@@H](O)[C@H]1O,outcome,[2],inactive
same,Potency,[1],inactive
COc1c(C)c2c(c(O)c1CC=C(C)CCC(=O)O)C(=O)OC2,Potency,[1],inactive
CN1CCc2c(n(Cc3ccc(C(=O)NO)cc3)c3ccccc23)C1,Potency,[1],inactive
CO[C@@H]1C(N(C)C(=O)c2ccccc2)C[C@H]2O[C@]1(C)n1c3ccccc3c3c4c(c5c6ccccc6n2c5c31)C(=O)NC4=O (stereo partly specified),Potency,[5],15.8 µM (active)
same,Potency,[1],19.2 µM (active)
same,Potency,[3],inactive
CC[C@H](CC#N)OC(=O)N[C@@H](C)c1cccc(NC(=O)Nc2ccc(-c3cnco3)c(OC)c2)c1,Potency,[1],inactive
CC(C)C[C@@H](C(=O)N[C@H](C(=O)OC1CCCC1)c1ccccc1)[C@H](O)C(=O)NO,Potency,[1],inactive
COc1ccc2nc3cc(Cl)ccc3c(Nc3cc(CN4CCCC4)c(O)c(CN4CCCC4)c3)c2n1,Potency,[1],inactive
C[C@H]1COC2=C1C(=O)C(=O)c1c2ccc2c1CCCC2(C)C,Potency,[5],inactive
Cc1nc(C(=O)NCC(=O)O)c(O)c2ccc(Oc3ccccc3)cc12,Potency,[5],inactive
NC[C@H]1O[C@H](O[C@@H]2[C@@H](O)[C@@H](O[C@H]3O[C@H](CO)[C@@H](O)[C@H](N)[C@@H]3O)[C@H](N)C[C@@H]2N)[C@H](O)[C@@H](O)[C@H]1O,Potency,[1],inactive
O=C(CCCN1CCN(c2ccc(F)cc2)CC1)NC1c2ccccc2CSc2ccccc21 (stereo unspecified),outcome,[2],inactive
same,Potency,[1],inactive
same,Potency,[4],39.8 µM (active)
same,Potency,[6],inactive
same,Potency,[7],25.1 µM (active)
Cc1cc(OCCCS(C)(=O)=O)cc(C)c1-c1cccc(COc2ccc3c(c2)OC[C@H]3CC(=O)O)c1,Potency,[1],inactive
CN(C)CCN(Cc1ccc(Cl)cc1)c1ccccn1,outcome,[2],inactive
same,Potency,[1],inactive
same,Potency,[3],inactive
C[C@@H]1C[C@H]2[C@@H]3CCC4=CC(=O)C=C[C@]4(C)[C@@]3(F)[C@@H](O)C[C@]2(C)[C@@]1(O)C(=O)CO,outcome,[2],inactive
same,Potency,[1],inactive
same,Potency,[3],inactive
COc1cc(N2CCN(C)CC2)ccc1Nc1nc(N)c(C(=O)c2c(Cl)cccc2Cl)s1,Potency,[1],inactive
COc1ccc(-c2nc3ccc(C4=NNC(=O)CC4C)cc3[nH]2)cc1 (stereo unspecified),outcome,[2],inactive
same,Potency,[1],inactive
CCCCC[C@H](O)C=C[C@H]1[C@H](O)CC(=O)[C@H]1CC=CCCCC(=O)O,outcome,[2],inactive
same,Potency,[1],inactive
same,Potency,[3],inactive
C[C@@]1(C(=O)Nc2ccc(F)nc2)CCCN1c1nc(Nc2cc(C3CC3)[nH]n2)c2cccn2n1,Potency,[1],inactive
Cc1ccc(C(=O)N(CCCN)[C@@H](c2oc3cc(Cl)ccc3c(=O)c2Cc2ccccc2)C(C)C)cc1,Potency,[1],inactive
C=CCc1cccc(C=NNC(=O)CN2CCN(Cc3ccccc3)CC2)c1O,outcome,[8],inactive
same,outcome,[9],inactive
same,outcome,[10],inactive
same,Potency,[1],inactive
same,Potency,[3],inactive
C[C@@H]1O[C@@H](O[C@H]2CC[C@@]3(C)[C@H](CC[C@@H]4[C@H]3C[C@@H](O)[C@]3(C)[C@@H](C5=CC(=O)OC5)CC[C@]43O)C2)C[C@H](O)[C@@H]1O[C@H]1C[C@H](O)[C@H](O[C@H]2C[C@H](O)[C@@H](O)[C@@H](C)O2)[C@H](C)O1 (stereo in doubt),Potency,[1],inactive
Cc1cccc(-c2[nH]c(C(C)(C)C)nc2-c2ccc3c(c2)OCO3)n1,Potency,[1],inactive
c1cc(OCCN2CCCCC2)cc(-c2n[nH]c3ccc(-c4ncn[nH]4)cc23)c1,Potency,[1],inactive
Cc1cc(NC(=O)Nc2ccc(N(C)C)cc2)c2cc(F)cc(F)c2n1,Potency,[1],inactive
